Legend:
Assay in all cases: log2 ratio of Biotin-Ahx-Ub-VS probe labelling (fragment/DMSO); higher = less target engagement (more negative = stronger competition), active = hit call of the paper (q ≤ 0.05, log2 ratio ≤ -1)
Conditions in all cases: compound concentration: 200 uM; treatment time: 3 h
USP42 = target: T1, USP42 (UniProt Q9H9J4)
T1 sequence (whole entry): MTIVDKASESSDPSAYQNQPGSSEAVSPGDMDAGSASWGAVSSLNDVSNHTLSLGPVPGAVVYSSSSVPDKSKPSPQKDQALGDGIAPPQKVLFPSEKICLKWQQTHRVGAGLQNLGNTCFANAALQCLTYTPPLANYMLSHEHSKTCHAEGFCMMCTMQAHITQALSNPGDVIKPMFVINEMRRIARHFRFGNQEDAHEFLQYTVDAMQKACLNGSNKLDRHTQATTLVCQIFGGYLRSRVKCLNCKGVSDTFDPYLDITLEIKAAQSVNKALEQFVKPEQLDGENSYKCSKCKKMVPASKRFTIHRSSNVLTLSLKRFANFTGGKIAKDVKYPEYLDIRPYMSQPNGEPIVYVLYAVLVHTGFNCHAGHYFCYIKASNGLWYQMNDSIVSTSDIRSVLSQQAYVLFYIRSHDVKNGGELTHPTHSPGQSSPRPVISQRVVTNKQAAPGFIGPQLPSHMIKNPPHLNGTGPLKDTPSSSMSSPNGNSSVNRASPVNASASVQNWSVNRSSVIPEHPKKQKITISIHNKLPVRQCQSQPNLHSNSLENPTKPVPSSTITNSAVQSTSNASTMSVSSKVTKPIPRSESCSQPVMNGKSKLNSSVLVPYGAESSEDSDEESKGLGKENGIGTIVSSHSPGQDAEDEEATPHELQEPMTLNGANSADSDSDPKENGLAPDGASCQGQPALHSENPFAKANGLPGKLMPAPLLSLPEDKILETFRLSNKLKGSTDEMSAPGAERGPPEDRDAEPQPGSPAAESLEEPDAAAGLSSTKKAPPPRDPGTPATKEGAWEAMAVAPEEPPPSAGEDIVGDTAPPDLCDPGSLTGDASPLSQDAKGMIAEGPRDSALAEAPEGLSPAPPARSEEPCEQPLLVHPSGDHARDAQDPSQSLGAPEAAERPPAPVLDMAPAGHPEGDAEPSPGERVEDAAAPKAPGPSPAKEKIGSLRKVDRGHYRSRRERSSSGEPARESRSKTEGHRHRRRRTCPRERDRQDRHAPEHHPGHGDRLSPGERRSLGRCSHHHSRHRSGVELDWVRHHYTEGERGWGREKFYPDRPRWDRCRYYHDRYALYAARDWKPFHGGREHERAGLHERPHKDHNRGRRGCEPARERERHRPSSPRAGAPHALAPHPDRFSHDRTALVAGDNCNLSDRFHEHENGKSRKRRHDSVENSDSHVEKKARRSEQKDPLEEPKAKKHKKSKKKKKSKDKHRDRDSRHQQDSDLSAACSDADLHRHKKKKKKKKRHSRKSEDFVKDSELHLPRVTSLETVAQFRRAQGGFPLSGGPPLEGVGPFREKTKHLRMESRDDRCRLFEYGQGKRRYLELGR
Outline: (§1)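 Global-median-normalised Spectronaut label-free quantities were compared by unpaired t-test, and values are average log2 ratios of fragment over vehicle. Only proteins with ≥2 unique peptides were used. HEK293T lysate (495 µg per sample) was treated in triplicate with fragment at 200 µM or vehicle for 3 h and then with Biotin-Ahx-Ub-VS at 0.5 µM final for 1 h. Labelled DUBs were then NeutrAvidin-enriched, digested with LysC and trypsin, and run by diaPASEF LC-MS/MS.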

USP46 = USP46 (UniProt P62068)
Outline: as §1

USP47 = target: T2, USP47 (UniProt Q96K76)
T2 sequence (whole entry): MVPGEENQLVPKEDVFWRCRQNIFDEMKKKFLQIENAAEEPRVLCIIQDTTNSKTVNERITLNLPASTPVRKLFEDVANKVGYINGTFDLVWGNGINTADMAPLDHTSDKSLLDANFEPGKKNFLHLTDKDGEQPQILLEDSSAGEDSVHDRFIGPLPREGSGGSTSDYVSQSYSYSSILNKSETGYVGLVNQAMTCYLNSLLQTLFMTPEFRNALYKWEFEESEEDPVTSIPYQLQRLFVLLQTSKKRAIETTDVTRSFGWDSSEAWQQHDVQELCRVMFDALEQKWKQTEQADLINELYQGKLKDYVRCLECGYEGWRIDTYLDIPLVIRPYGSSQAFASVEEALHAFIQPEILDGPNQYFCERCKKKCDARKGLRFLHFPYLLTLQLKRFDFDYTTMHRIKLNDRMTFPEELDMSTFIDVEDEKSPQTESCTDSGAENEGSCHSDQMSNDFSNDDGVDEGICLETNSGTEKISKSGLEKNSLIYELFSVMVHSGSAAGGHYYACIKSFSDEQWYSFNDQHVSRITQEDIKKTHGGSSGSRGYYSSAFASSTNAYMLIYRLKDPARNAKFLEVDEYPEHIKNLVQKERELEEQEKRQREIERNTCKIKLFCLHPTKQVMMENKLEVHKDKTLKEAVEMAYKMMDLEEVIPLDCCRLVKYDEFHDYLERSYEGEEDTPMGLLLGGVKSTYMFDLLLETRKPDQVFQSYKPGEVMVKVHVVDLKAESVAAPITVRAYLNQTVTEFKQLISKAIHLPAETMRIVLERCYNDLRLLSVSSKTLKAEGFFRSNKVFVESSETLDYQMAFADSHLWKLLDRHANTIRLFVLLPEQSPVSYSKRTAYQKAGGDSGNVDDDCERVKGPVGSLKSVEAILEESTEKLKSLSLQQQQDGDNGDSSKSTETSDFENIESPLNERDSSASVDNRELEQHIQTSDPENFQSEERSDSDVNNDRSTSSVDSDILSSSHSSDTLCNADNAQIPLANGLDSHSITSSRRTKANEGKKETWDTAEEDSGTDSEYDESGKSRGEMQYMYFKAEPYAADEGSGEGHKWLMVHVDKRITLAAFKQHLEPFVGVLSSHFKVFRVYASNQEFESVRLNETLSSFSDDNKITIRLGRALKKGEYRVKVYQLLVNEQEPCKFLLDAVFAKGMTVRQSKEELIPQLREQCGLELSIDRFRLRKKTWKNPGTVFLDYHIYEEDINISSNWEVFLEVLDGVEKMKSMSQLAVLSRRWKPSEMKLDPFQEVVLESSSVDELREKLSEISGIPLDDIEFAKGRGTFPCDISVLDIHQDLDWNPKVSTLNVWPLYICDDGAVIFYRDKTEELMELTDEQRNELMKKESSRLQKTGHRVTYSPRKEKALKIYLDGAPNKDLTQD
Outline: as §1

USP48 = target: T3, USP48 (UniProt Q86UV5)
T3 sequence (whole entry): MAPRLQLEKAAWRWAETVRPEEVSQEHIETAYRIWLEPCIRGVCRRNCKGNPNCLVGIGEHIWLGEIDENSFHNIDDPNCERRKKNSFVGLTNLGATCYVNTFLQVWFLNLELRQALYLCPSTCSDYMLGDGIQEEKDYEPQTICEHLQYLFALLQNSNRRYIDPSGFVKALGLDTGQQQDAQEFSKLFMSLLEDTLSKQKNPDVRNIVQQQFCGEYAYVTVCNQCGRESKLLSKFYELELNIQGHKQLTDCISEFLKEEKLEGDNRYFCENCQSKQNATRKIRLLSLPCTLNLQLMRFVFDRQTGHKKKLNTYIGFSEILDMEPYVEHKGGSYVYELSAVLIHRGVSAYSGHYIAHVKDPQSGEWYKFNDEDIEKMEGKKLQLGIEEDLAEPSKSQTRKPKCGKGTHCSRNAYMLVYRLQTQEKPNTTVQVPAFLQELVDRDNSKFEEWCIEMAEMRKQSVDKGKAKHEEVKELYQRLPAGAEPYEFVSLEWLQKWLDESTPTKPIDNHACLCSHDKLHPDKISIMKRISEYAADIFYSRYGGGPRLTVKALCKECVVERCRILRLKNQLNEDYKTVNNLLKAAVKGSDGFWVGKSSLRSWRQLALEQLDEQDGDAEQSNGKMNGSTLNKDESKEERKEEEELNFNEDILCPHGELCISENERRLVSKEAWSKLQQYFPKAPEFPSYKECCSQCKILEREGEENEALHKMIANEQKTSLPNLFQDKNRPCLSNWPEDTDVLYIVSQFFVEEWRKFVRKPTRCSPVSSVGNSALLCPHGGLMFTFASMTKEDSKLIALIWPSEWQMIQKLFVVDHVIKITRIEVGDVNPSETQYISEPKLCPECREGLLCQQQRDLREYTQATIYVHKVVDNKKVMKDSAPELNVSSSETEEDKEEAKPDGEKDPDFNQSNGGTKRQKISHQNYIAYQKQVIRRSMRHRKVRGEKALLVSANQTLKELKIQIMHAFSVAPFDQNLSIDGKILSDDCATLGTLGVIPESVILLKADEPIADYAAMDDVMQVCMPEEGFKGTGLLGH
Outline: as §1

USP5 = target: T4, USP5 (UniProt P45974)
T4 sequence (whole entry): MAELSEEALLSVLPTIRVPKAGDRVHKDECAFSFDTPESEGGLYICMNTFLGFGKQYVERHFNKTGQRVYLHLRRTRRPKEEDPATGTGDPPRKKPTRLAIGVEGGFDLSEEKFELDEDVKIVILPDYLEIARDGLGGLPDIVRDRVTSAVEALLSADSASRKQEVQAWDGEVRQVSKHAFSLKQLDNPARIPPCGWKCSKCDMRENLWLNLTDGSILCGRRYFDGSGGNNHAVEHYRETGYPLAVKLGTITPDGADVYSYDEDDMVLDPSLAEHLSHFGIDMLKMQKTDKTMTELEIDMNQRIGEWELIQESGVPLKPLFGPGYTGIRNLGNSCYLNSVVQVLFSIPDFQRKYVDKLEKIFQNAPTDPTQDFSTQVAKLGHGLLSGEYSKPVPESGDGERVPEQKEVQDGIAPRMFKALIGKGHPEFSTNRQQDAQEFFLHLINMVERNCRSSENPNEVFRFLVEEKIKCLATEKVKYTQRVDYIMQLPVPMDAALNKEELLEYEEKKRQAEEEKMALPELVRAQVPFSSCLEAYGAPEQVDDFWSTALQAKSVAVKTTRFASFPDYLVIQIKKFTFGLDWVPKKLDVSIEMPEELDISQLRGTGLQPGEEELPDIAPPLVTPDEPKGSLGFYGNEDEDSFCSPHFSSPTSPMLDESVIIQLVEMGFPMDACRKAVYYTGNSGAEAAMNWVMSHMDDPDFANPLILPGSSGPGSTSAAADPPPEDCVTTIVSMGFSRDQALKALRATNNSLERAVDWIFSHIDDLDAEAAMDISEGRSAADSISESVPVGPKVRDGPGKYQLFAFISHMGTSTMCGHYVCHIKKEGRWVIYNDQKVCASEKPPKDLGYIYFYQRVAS
Outline: as §1

USP54 = USP54 (UniProt Q70EL1)
Outline: as §1

USP7 = USP7 (UniProt Q93009)
Outline: as §1

USP8 = target: T5, USP8 (UniProt P40818)
T5 sequence (whole entry): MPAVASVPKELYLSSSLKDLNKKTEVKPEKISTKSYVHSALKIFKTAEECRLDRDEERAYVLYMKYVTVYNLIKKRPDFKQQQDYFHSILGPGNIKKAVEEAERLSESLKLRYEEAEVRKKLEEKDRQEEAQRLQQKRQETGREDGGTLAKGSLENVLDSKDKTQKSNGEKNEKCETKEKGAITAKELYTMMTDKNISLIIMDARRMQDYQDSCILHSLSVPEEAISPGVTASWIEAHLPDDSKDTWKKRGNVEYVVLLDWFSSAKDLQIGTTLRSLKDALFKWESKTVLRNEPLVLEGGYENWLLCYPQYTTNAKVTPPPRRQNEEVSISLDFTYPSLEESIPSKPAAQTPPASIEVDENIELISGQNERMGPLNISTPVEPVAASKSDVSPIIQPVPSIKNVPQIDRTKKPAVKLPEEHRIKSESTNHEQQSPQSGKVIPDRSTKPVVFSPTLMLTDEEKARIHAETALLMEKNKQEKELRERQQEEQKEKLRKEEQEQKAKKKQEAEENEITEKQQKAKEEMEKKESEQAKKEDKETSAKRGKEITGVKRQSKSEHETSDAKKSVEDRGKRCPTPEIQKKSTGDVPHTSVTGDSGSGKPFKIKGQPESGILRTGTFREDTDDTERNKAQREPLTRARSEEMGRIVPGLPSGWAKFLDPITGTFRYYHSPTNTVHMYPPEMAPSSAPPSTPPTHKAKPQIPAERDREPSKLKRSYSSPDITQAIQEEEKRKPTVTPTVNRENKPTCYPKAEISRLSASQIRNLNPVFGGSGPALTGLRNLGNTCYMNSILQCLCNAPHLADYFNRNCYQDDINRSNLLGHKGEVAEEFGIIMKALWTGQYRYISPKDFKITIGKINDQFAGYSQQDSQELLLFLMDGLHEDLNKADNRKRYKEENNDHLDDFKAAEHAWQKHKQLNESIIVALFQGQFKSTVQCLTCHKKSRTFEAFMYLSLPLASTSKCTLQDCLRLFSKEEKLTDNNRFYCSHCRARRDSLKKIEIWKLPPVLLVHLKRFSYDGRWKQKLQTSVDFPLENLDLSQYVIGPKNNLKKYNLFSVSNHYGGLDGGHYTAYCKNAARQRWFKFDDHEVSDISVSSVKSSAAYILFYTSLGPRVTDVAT
Outline: as §1

USP9X = USP9X (UniProt Q93008)
Outline: as §1

UniProt O00487 = target: UniProt O00487
Outline: as §1

Measured: log2 ratio of Biotin-Ahx-Ub-VS probe labelling

USP7, sequence (Q93009 whole entry, looked up): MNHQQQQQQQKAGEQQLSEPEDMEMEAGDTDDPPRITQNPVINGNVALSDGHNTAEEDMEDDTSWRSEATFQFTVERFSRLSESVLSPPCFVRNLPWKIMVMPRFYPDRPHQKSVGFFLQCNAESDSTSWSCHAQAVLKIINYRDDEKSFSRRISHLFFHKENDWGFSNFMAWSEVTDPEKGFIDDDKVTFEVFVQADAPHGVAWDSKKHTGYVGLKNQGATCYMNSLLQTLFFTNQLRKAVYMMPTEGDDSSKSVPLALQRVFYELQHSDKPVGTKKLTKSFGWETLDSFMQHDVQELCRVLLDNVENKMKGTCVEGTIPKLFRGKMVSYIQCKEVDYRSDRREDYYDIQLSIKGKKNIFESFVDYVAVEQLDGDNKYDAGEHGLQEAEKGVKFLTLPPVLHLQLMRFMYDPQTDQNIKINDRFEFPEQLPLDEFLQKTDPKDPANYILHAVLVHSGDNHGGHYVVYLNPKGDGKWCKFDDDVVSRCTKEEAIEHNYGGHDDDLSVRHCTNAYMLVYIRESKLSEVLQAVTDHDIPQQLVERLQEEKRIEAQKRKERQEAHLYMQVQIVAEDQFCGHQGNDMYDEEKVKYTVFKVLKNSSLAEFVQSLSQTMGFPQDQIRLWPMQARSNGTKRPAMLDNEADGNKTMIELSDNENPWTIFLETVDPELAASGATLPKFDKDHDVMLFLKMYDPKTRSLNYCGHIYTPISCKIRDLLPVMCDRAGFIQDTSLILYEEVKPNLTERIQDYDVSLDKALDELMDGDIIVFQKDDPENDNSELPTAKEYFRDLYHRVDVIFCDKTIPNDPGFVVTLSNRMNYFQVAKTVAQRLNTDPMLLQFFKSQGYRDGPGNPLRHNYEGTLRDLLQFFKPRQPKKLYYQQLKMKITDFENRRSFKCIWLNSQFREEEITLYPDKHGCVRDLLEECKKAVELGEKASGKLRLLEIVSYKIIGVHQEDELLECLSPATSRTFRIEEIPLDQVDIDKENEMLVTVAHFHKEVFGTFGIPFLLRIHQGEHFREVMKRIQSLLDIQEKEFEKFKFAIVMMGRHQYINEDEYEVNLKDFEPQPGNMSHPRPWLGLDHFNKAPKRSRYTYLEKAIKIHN
USP9X, sequence (Q93008 whole entry): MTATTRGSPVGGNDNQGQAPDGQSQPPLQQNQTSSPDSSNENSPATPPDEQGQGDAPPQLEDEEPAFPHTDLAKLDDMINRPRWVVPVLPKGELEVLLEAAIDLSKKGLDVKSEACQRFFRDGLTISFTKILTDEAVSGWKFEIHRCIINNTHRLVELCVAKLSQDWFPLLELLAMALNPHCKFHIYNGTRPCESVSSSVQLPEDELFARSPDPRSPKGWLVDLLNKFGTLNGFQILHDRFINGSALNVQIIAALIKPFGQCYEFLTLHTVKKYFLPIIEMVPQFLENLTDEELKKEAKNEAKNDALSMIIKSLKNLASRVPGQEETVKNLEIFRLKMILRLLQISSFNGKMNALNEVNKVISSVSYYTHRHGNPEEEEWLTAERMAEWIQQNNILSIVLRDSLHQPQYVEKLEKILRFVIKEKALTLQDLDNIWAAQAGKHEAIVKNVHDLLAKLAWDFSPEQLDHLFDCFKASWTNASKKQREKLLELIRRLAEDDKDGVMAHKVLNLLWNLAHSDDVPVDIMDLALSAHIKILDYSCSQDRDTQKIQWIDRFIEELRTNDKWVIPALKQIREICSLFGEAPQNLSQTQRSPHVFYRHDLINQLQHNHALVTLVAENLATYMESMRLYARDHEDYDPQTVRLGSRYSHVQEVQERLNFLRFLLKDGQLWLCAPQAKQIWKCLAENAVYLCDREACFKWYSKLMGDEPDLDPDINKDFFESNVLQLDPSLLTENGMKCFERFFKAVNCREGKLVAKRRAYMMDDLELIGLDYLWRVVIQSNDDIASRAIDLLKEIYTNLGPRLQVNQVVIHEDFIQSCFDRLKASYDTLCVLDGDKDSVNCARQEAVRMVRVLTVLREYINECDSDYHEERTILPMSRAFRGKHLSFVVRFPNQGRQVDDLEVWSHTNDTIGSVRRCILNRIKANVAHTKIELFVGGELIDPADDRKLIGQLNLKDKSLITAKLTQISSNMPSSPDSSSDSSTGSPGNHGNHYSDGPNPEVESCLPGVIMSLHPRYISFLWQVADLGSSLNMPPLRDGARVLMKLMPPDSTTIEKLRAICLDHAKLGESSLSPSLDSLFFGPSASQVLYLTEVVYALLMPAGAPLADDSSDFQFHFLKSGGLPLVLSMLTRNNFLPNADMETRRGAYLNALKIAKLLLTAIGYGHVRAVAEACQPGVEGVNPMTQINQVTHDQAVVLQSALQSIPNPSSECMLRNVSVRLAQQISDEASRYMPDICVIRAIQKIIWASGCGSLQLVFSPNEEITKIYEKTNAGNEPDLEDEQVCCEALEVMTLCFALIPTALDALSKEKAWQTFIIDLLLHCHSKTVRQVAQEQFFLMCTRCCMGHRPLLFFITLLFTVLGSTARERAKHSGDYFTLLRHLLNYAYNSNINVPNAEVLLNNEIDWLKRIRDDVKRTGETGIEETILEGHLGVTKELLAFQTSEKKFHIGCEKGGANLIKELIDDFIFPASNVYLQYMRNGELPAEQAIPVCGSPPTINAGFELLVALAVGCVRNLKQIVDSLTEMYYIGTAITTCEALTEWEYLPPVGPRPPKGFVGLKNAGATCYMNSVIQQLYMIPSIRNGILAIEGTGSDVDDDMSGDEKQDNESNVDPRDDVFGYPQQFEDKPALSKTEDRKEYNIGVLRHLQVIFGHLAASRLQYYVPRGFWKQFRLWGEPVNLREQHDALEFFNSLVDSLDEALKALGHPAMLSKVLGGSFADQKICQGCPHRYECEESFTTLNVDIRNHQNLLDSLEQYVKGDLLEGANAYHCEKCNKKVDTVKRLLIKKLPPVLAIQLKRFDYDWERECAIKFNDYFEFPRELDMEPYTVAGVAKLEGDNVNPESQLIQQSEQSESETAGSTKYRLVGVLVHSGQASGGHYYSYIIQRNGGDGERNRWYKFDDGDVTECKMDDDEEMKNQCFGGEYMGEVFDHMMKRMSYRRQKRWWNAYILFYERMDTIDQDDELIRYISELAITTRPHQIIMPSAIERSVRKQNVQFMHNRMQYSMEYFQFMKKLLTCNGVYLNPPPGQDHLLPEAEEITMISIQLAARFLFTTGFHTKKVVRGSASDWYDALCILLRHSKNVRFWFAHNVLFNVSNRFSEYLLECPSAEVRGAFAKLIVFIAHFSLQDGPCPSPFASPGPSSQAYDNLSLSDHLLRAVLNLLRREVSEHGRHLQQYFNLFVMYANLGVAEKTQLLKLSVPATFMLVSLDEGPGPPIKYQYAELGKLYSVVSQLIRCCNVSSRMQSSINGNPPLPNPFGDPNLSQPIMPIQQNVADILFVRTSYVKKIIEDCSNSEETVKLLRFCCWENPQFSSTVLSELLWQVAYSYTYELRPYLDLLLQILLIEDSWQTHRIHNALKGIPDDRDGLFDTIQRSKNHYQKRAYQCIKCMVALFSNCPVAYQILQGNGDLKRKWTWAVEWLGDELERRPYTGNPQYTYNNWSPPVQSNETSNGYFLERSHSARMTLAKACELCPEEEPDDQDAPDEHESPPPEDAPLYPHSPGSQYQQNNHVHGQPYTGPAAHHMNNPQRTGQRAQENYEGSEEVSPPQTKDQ
USP46, sequence (P62068 whole entry): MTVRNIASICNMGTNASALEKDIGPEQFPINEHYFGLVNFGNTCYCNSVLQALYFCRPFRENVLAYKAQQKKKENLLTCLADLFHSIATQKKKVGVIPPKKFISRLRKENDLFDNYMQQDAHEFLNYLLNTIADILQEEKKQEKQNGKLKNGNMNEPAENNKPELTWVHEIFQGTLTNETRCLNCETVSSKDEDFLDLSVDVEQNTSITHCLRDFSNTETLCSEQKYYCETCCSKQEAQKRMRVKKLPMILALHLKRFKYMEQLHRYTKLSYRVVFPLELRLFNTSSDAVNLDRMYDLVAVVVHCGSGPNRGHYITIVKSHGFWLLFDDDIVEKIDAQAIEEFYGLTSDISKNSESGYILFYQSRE
UniProt O00487, sequence (O00487 whole entry): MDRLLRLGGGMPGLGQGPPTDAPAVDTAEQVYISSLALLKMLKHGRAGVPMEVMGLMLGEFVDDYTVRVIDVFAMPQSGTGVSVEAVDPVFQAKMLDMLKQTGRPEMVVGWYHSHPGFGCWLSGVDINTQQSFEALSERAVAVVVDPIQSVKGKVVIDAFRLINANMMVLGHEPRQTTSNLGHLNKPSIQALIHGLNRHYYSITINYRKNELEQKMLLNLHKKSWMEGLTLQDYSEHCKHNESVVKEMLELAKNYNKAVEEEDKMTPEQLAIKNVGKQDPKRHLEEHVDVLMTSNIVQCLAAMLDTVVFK

COc1cc(Cl)c(C)cc1NC(=O)CCl
inactive: USP42 -0.591 | USP46 -0.0884 | USP47 -0.965 | USP48 -0.36 | USP5 -0.267 | USP54 0.718 | USP7 -0.373 | USP8 -0.251 | USP9X -0.645 | UniProt O00487 -0.246

Reference: the supplement of paper PMC11732987, “Enantioselective OTUD7B fragment discovery through chemoproteomics screening and high-throughput optimisation” (Communications Chemistry, 2025)
